# PubChem BioAssay
# Active and inactive are the calls of the source.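 How the source made its calls, unless noted: active means inhibition at or above 50% at 10 µM; inactive means inhibition below 50%.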
# How the values were obtained:
# [1] = inhibitors of TNFa-induced NFkB p65 translocation, primary screen, imaging, HUVEC, MLSMR starter and 10KST1 sets (AID 438;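 active means inhibition above 20% together with a positive visual image hit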;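 further: compound added about 3h40 before a 20 min TNFalpha stimulation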;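 on inhibition: signal is the nuclear over cytoplasmic p65 intensity ratio per well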); conditions: HUVEC TNFa-induced p65 nuclear translocation; cell count: measured here: nuclei count (cytotoxicity indicator), at 2.08 µM; inhibition: at 2 µM, stronger effect = higher value, 0% TNFa-plus-vehicle, 100% no-TNFa wells
# [2] = reduction of polyQ htt aggregates in cells – imaging, exon1htt(103Q)mCFP cells, high-content imaging, primary screen (AID 483;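 active means visual image review flags a hit and inhibition of aggregation exceeds 20%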;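 further: compound exposure lasted 3 days before fixation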;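 on nuclei count: percent of the per-plate median nuclei count of sample wells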); conditions: exon1htt(103Q)mCFP cell line, aggregate imaging, at 2 µM; inhibition of aggregation: stronger effect = higher value; nuclei count: measured here: cell count, toxicity
# [3] = endothelial E-selectin expression blockers – imaging, HUVEC, immunofluorescence, MLSMR starter and 10KST1 sets, primary screen (AID 487;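 active means visually confirmed hit in the image check and inhibition above 20%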;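 on inhibition: signal is fraction of cell area covered by stained E-selectin grains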;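 on nuclei count: 100% = median nuclei count of all wells on the same plate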); conditions: HUVEC TNFalpha-induced E-selectin immunofluorescence imaging, at 2 µM; inhibition: stronger effect = higher value; nuclei count: measured here: cell number, toxicity
# [4] = molecular target: Voltage-gated potassium channel subunit beta-2 (Rattus norvegicus) (UniProt P62483); assay: inhibitors of rat Kvbeta2 reductase activity – biochemical, NADPH fluorescence, primary screen (AID 622;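 active means fluorescence slope higher than the sample average by over 3 SD, cut at about -0.22 in these data, passing the limit was not always enough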;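 further: slope of raw intensity against log time taken from 70 to 1610 s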); conditions: recombinant KvBeta, 4-cyanobenzaldehyde reduction, at 10 µM, stronger effect = higher value
# Chain of Voltage-gated potassium channel subunit beta-2 (Rattus norvegicus) (P62483 whole entry, looked up): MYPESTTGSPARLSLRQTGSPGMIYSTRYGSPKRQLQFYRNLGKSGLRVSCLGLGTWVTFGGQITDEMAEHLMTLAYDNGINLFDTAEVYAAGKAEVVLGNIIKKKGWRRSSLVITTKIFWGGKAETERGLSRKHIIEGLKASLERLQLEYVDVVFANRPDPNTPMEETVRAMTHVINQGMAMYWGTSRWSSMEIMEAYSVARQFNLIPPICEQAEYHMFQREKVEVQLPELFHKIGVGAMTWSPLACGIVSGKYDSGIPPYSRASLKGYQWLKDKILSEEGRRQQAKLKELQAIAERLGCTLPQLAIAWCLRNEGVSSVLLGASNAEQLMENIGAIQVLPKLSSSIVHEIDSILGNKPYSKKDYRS
# [5] = molecular target: Voltage-gated potassium channel subunit beta-2 (Rattus norvegicus) (UniProt P62483); assay: enhancers of rat Kvbeta2 NADPH turnover – biochemical, NADPH fluorescence, primary screen (AID 623;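 active means NADPH fluorescence slope more negative than the mean of all samples by about 3 SD, 99.7% confidence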;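 further: fluorescence intensity change per second fitted from 20 to 320 s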); conditions: Recombinant KvBeta, NADPH fluorescence decrease slope, 10 min; at 10 µM; stronger effect = lower value
# [6] = molecular target: Alpha-2C adrenergic receptor (Homo sapiens) (UniProt P18825); assay: compounds altering alpha2C-coupled GIRK flux – cell-based, HEK293 alpha2C/GIRK1/2, thallium flux, primary screen (AID 624;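 active means fluorescence slope after compound addition differing from the mean of all screened samples at 99.7% confidence, in either direction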;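 further: slope of fluorescence ratio to pre-addition baseline per second over 15 to 24 s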); conditions: thallium flux BTC fluorescence, at 10 µM, actives lie on both sides
# Chain of Alpha-2C adrenergic receptor (Homo sapiens) (P18825 whole entry, looked up): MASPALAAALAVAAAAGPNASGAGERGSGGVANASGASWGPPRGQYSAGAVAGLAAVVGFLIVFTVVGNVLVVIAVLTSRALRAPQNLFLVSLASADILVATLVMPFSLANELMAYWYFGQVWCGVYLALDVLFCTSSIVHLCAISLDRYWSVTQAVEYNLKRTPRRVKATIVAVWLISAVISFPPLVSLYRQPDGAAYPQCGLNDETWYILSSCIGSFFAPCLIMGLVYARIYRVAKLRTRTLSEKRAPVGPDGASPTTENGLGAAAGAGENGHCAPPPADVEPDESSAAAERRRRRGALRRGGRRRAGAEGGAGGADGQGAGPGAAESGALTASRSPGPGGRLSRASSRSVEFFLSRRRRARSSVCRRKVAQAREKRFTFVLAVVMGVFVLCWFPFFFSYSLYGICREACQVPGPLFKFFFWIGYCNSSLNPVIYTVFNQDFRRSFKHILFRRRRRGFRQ
# [7] = blockers of RIG-like receptor reporter activation – cell-based, Sendai virus stimulus, luciferase, 10K MLSCN set, TLR/RLR signaling modifier project, primary screen (AID 602276); conditions: HEK293 RL24 IRF3 luciferase reporter, at 10 µM, stronger effect = higher value;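 further: firefly luciferase from ISG56 promoter only with Renilla not read in this screen; 0% = Sendai virus plus DMSO and 100% = medium plus DMSO without virus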
# [8] = TLR3 IRF3 reporter activation blockers – cell-based, poly I:C stimulus, luciferase, 10K MLSCN set, primary screen (AID 602277;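 active means inhibition of the reporter signal at or above 50%; inactive means inhibition below 50%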); conditions: HEK293-TLR3 RL24 IRF3 luciferase reporter, at 10 µM, stronger effect = higher value
Compound,cell count [1],inhibition [1],inhibition of aggregation [2],nuclei count [2],inhibition [3],nuclei count [3],fluorescence slope [4],NADPH fluorescence slope [5],slope [6],inhibition [7],inhibition [8]
COc1ccc(-n2ccnc2SCC(=O)NCc2ccc3c(c2)OCO3)cc1,495,0.2% (inactive),-17.1% (inactive),110%,-80% (inactive),123%,-0.596 (inactive),-2.8e-06 (inactive),0.006 (inactive),11.9% (inactive),32.1% (inactive)
COc1ccc(C(=O)NCCSc2ccccn2)cc1,778,4.4% (inactive),3.3% (inactive),101%,48% (inactive),95%,-0.478 (inactive),-6.9e-05 (inactive),0.00549 (inactive),-6.19% (inactive),-64.3% (inactive)
COc1ccc(OC)c(NC(=O)c2nnn(Cc3ccc(Br)cc3F)c2N)c1,777,0.6% (inactive),20.9% (inactive),99.3%,-25.4% (inactive),116%,-0.525 (inactive),-1.8e-05 (inactive),0.00503 (inactive),1.6% (inactive),5.74% (inactive)
CCCCCc1c(O)nc(SCC(=O)NCC2CCCO2)[nH]c1=O (centres undefined),579,7.7% (inactive),-2.5% (inactive),108%,-51.3% (inactive),111%,-0.417 (inactive),3.1e-05 (inactive),0.00681 (inactive),3.21% (inactive),1.9% (inactive)
CCOC(=O)N1CCN(C(=O)CSc2nnc(COc3ccccc3)o2)CC1,596,4.7% (inactive),-3.5% (inactive),105%,-3.6% (inactive),112%,-0.565 (inactive),1.8e-05 (inactive),0.00595 (inactive),-13.9% (inactive),10.1% (inactive)
COc1cc2c(C#N)c(N3CCOCC3)nc(N)c2c(N)n1,694,-7.8% (inactive),-18.2% (inactive),117%,-22.5% (inactive),114%,-0.0448 (inactive),-2.1e-06 (inactive),0.00579 (inactive),15.2% (inactive),46.9% (inactive)
Cc1c(C(=O)Nc2cnccn2)oc2ccccc12,370,7.3% (inactive),7.5% (inactive),95.3%,-97.6% (inactive),108%,-0.371 (inactive),4.4e-05 (inactive),0.00977 (inactive),0.764% (inactive),-4.49% (inactive)
O=C(CSCc1cnn(-c2ccccc2)c1-n1cccc1)NCC1CCCO1 (centres undefined),587,-10% (inactive),-10.3% (inactive),101%,-1.9% (inactive),121%,-0.581 (inactive),-4.7e-05 (inactive),0.00606 (inactive),2.57% (inactive),15.3% (inactive)
COc1ccc(CCn2c(NCCCN3CCOCC3)nc3c2c(=O)[nH]c(=O)n3C)cc1,395,2.1% (inactive),-5.3% (inactive),110%,-6.4% (inactive),99.3%,-0.539 (inactive),2.7e-05 (inactive),0.00501 (inactive),-6.62% (inactive),-4.13% (inactive)
Cc1cc(=O)oc2cc(OCC#N)ccc12,823,-2.9% (inactive),-19.8% (inactive),95.4%,-66.4% (inactive),128%,-0.521 (inactive),-3.5e-05 (inactive),0.0067 (inactive),8.92% (inactive),27.1% (inactive)
CC1=Nn2c(nnc2-c2ccccn2)SC1,378,4.8% (inactive),-0.1% (inactive),68.5%,-158% (inactive),198%,-0.443 (inactive),-4.3e-05 (inactive),0.00557 (inactive),7.81% (inactive),11.5% (inactive)
Cc1nc2ccccc2c2oc(C(=O)NCC3COc4ccccc4O3)cc12 (centres undefined),532,7.6% (inactive),-11.9% (inactive),91.7%,3.3% (inactive),99%,-0.569 (inactive),-1.4e-05 (inactive),0.00744 (inactive),9.7% (inactive),-3.35% (inactive)
CN(c1ccccc1)S(=O)(=O)c1ccc(C(=O)OCC(=O)NCc2ccco2)cc1,608,11.6% (inactive),14.7% (inactive),112%,-37.2% (inactive),99.7%,-0.588 (inactive),2e-05 (inactive),0.00551 (inactive),-14.7% (inactive),0.385% (inactive)
CC(C)CNc1oc(-c2ccc(F)cc2)nc1C#N,696,-2.9% (inactive),-21% (inactive),108%,-41.9% (inactive),118%,-0.543 (inactive),-5e-06 (inactive),0.00664 (inactive),-4.19% (inactive),2.46% (inactive)
